PubChem BioAssay (NCATS)
Inconclusive results are not listed. Activity calls are given as the source filed them. Calls follow the shape of the dose curve; as a rule, active = well fitted cell-killing curve with a large enough effect; inconclusive = small, poorly fitted or top-dose-only effect, or effect the other way; inactive = flat fitted curve, though single readings scatter.

What was measured:
Assay in all cases: Primary qHTS to identify gynecologic anti-cancer compounds using libraries of approved drugs and bioactive compounds (AID 1345084); also: nearly all actives have a fitted effect of over 55% in size
Details in all cases: Gynecologic cancer cell panel viability, ATPlite luminescence, 48 h; series mostly up to 57.5 µM
JEG-3 = test system: JEG-3
Procedure, shortened: (§1)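 Cells, 1,000 per well, plated 16 h, then exposed 48 h at 37 C to compounds. Viability by ATPlite luminescence after 15 min at room temperature.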

OV90 = test system: OV90
Procedure, shortened: as §1

PA-1 = test system: PA-1
Procedure, shortened: as §1

SKOV3 = test system: SKOV3
Procedure, shortened: as §1

Tov-21-G = test system: Tov-21-G
Procedure, shortened: as §1

Tov112D = test system: Tov112D
Procedure, shortened: as §1
% is scaled to controls: 0 for no effect and ±100 for the full control effect.

C[C@H]1[C@H](C)CC[C@]2(C(=O)O)CC[C@]3(C)C(=CC[C@@H]4[C@@]5(C)C[C@@H](O)[C@H](O)[C@@](C)(CO)[C@@H]5CC[C@]43C)[C@H]12
inactive: Potency (JEG-3) | Potency (OV90) | Potency (PA-1) | Potency (SKOV3) | Potency (Tov-21-G) | Potency (Tov112D)

NCCCC[C@H](NC(=O)[C@@H]1Cc2ccccc2CN1C(=O)CCC(=O)c1ccccc1)C(=O)NCC(c1ccccc1)c1ccccc1
inactive: Potency (JEG-3) | Potency (OV90) | Potency (PA-1) | Potency (SKOV3) | Potency (Tov-21-G) | Potency (Tov112D)

C/C=C/C1=CC2=C(CO1)C(=O)[C@](C)(O)[C@H](OC(=O)c1c(O)cc(OC)c(O)c1C)C2
inactive: Potency (JEG-3) | Potency (OV90) | Potency (PA-1) | Potency (SKOV3) | Potency (Tov-21-G) | Potency (Tov112D)

O=C(CCO[C@@H]1O[C@H](CO)[C@@H](O)[C@H](O)[C@H]1O)c1ccc(O)cc1
inactive: Potency (JEG-3) | Potency (OV90) | Potency (PA-1) | Potency (SKOV3) | Potency (Tov-21-G) | Potency (Tov112D)

COC(=O)[C@@]1(C)CC[C@]2(C(=O)O[C@@H]3O[C@H](CO)[C@@H](O)[C@H](O)[C@H]3O)CC[C@]3(C)C(=CCC4[C@@]5(C)CC[C@H](O[C@@H]6O[C@H](C(=O)O)[C@@H](O)[C@H](O)[C@H]6O)C(C)(C)C5CC[C@]43C)[C@@H]2C1 (stereo partly specified)
inactive: activity change, negative = cytotoxicity (JEG-3) -1.5% [at 11.6 µM] | activity change, negative = cytotoxicity (OV90) -2.61% [at 11.6 µM] | activity change, negative = cytotoxicity (PA-1) -17.6% [at 11.6 µM] | activity change, negative = cytotoxicity (SKOV3) -12.6% [at 11.6 µM] | activity change, negative = cytotoxicity (Tov-21-G) 1.4% [at 11.6 µM] | activity change, negative = cytotoxicity (Tov112D) -8.48% [at 11.6 µM]

C=C1C(=O)OC2/C=C(\C)CC/C=C(\C(=O)O)CC/C=C(\C)CCC12 (stereo unspecified)
inactive: Potency (JEG-3) | Potency (OV90) | Potency (PA-1) | Potency (SKOV3) | Potency (Tov-21-G) | Potency (Tov112D)

COC(=O)CC1(O)C(=O)Nc2ccccc21 (stereo unspecified)
inactive: Potency (JEG-3) | Potency (OV90) | Potency (PA-1) | Potency (SKOV3) | Potency (Tov-21-G) | Potency (Tov112D)

COC1(CC(C)C)NC(=O)C(O)(Cc2ccccc2)NC1=O (stereo unspecified)
inactive: Potency (JEG-3) | Potency (OV90) | Potency (PA-1) | Potency (SKOV3) | Potency (Tov-21-G) | Potency (Tov112D)

COc1ccc(C(O[C@@H]2O[C@H](CO)[C@@H](O)[C@H](O)[C@H]2O)C(CO)Oc2ccc(/C=C/CO)cc2OC)cc1O (stereo partly specified)
inactive: Potency (JEG-3) | Potency (OV90) | Potency (PA-1) | Potency (SKOV3) | Potency (Tov-21-G) | Potency (Tov112D)

Cc1cccc(-c2[nH]c(CNc3ccccc3F)nc2-c2ccc3ncnn3c2)n1
inactive: Potency (JEG-3) | Potency (OV90) | Potency (PA-1) | Potency (SKOV3) | Potency (Tov-21-G) | Potency (Tov112D)

Cc1[nH]cnc1C1CCN(c2nc3cccc4c3n2CCC4=O)CC1
inactive: Potency (JEG-3) | Potency (OV90) | Potency (PA-1) | Potency (SKOV3) | Potency (Tov-21-G) | Potency (Tov112D)

CC(NC(=O)CC(=O)O)c1nc2ccccc2c(=O)[nH]1 (stereo unspecified)
inactive: Potency (JEG-3) | Potency (OV90) | Potency (PA-1) | Potency (SKOV3) | Potency (Tov-21-G) | Potency (Tov112D)

COc1c(C)c(OCC=C(C)C)cc2c1C(=O)NC2=O
inactive: Potency (JEG-3) | Potency (OV90) | Potency (PA-1) | Potency (SKOV3) | Potency (Tov-21-G) | Potency (Tov112D)

NC(=O)c1ccc(OCC2NC(=O)C3CCCN3C2=O)cc1 (stereo unspecified)
inactive: Potency (JEG-3) | Potency (OV90) | Potency (PA-1) | Potency (SKOV3) | Potency (Tov-21-G) | Potency (Tov112D)

CC1(C)CC2C3=CCC4C5(C)CCC(OC6OC(CO)C(O)C(OC7OC(CO)C(O)C(OC8OC(CO)C(O)C(OC9OC(COC%10OC(CO)C(O)C(O)C%10O)C(O)C(O)C9O)C8O)C7O)C6O)C(C)(C)C5CCC4(C)C3(C)CCC2(C(=O)O)CC1O (stereo unspecified)
inactive: activity change, negative = cytotoxicity (JEG-3) 6.92% [at 6.55 µM] | activity change, negative = cytotoxicity (OV90) 0.668% [at 6.55 µM] | activity change, negative = cytotoxicity (PA-1) 1.44% [at 6.55 µM] | activity change, negative = cytotoxicity (SKOV3) 0% [at 6.55 µM] | activity change, negative = cytotoxicity (Tov-21-G) -2.7% [at 6.55 µM] | activity change, negative = cytotoxicity (Tov112D) 1.66% [at 6.55 µM]

CC1=CC2(O)/C=C/C(C)(O)CC(O)/C=C/C(=O)OC23C(=O)NC(CC(C)C)C3C1C (stereo unspecified)
inactive: Potency (JEG-3) | Potency (OV90) | Potency (PA-1) | Potency (SKOV3) | Potency (Tov-21-G) | Potency (Tov112D)

CC(/C=C/[C@]1(O)[C@@]2(C)CO[C@@]1(C)C[C@@H](O)C2)=C\C(=O)O[C@@H]1O[C@H](CO)[C@@H](O)[C@H](O)[C@H]1O
inactive: Potency (JEG-3) | Potency (OV90) | Potency (PA-1) | Potency (SKOV3) | Potency (Tov-21-G) | Potency (Tov112D)

C=CC(C)(O)CO[C@@H]1O[C@H](CO)[C@@H](O)[C@H](O)[C@H]1O (stereo partly specified)
inactive: Potency (JEG-3) | Potency (OV90) | Potency (PA-1) | Potency (SKOV3) | Potency (Tov-21-G) | Potency (Tov112D)

COc1c(OC2OC(CO)C(O)C(O)C2O)ccc(O)c1C(=O)OCc1ccccc1O[C@@H]1O[C@H](CO)[C@@H](O)[C@H](O)[C@H]1O (stereo partly specified)
inactive: Potency (JEG-3) | Potency (OV90) | Potency (PA-1) | Potency (SKOV3) | Potency (Tov-21-G) | Potency (Tov112D)

c1ccc(C(OC2CCN(CCCc3nn[nH]n3)CC2)c2ccccc2)cc1
inactive: Potency (JEG-3) | Potency (OV90) | Potency (PA-1) | Potency (SKOV3) | Potency (Tov-21-G) | Potency (Tov112D)

CCOC(=O)c1ccnc(CNCC(=O)N(CC)CCN(C)C)c1
inactive: Potency (JEG-3) | Potency (OV90) | Potency (PA-1) | Potency (SKOV3) | Potency (Tov-21-G) | Potency (Tov112D)
